Potency data for nine molecules are collected here from PubChem BioAssay (NCATS).

SMILES strings stand for the structures. Records with an inconclusive call do not appear. Where a call stands in place of a potency, no number is given. Calls of active or inactive are those of the source. Calls come from the whole dose curve; as a rule, active = well fitted inhibition curve with a large enough effect; inconclusive = small, poorly fitted or top-dose-only effect; inactive = flat fitted curve, though single readings scatter.

Calcium and integrin-binding protein 1 (Homo sapiens), sequence (Q99828 whole entry, looked up): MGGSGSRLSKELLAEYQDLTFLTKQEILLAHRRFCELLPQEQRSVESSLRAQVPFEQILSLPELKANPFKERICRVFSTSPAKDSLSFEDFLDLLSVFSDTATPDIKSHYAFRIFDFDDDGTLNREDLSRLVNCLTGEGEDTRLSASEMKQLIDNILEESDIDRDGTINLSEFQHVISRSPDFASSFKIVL

For this assay, the target named is Calcium and integrin-binding protein 1 (Homo sapiens) (UniProt Q99828). The experiment in a line: Primary qHTS for Identification of Calcium Integrin Binding Protein 1 (CIB1) Competitor (AID 1508620).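 Note: GST tagged CIB1 binding a fluorescein labelled alphaIIb integrin peptide tracer; top concentration of the series differs between compounds.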 As to conditions: CIB1-GST / FITC-alphaIIb peptide fluorescence polarization; series mostly up to 114 µM. The essentials:
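CIB1-GST (1 uM final) and compound incubated 15 min at room temperature before adding FITC-alphaIIb peptide tracer (100 nM final). Competition for binding read by fluorescence polarization (ex 480, em 540) after another 15 min at room temperature.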
With `Cc1nc2cc(C(=O)NCc3ccccn3)nn2c(C)c1Cc1cccc(Cl)c1`, the Potency result is “inactive”.

In the case of `C/C(=C\CO[C@@H]1O[C@H](CO[C@H]2OC[C@](O)(CO)[C@H]2O)[C@@H](O)[C@H](O)[C@H]1O)C(C)(C)O`, the Potency result is “inactive”. Then `CCn1c(=O)c(-c2ccc(Cl)cc2Cl)cc2cnc(Nc3ccc(N4CCNCC4)c(F)c3)nc21`, with “inactive”. Then `CC(=O)O[C@@H]1C[C@@]23C[C@@]24CC[C@H](O[C@@H]2OC[C@H](O)[C@H](O)[C@H]2O)C(C)(C)[C@@H]4CC[C@H]3[C@]2(C)[C@@H](O)C34O[C@H](C[C@@H](C)[C@@H]3[C@@]12C)[C@@H](C(C)(C)O)O4`, with “inactive”; and `NC(=O)c1cccc2[nH]c(-c3ccc(C4CCCN4)cc3F)nc12` (centres undefined), with “inactive”. Under `CCC(C)C(=O)O[C@H]1[C@@H](OC(=O)c2ccoc2)C[C@](C)(O)[C@]23OC(C)(C)[C@H](C[C@H](OC(=O)c4ccoc4)[C@]12COC(C)=O)[C@H]3OC(C)=O` (some centres undefined) stands “inactive”; under `CC(=O)OC[C@]12[C@H](OC(C)=O)C(=O)[C@@H]3[C@@H](O)[C@@]14O[C@@]3(C)COC(=O)c1cccnc1[C@@H](C)[C@H](C)C(=O)O[C@@H]([C@H](O)[C@@H]2OC(C)=O)[C@]4(C)O`, “inactive”; under `CC(=O)O[C@@]12CO[C@@H]1C[C@H](O)[C@@]1(C)C(=O)[C@H](O)C3=C(C)[C@@H](OC(=O)[C@H](O)[C@@H](NC(=O)OC(C)(C)C)c4ccccc4)C[C@@](O)([C@@H](OC(=O)c4ccccc4)C12)C3(C)C` (some centres undefined), “inactive”.

For `c1ccc(-c2cnn3cc(-c4ccc(OCCN5CCOCC5)cc4)cnc23)cc1`, the Potency result is “inactive”.
